PubChem BioAssay (NCATS)
Values joined by “and” are separate entries in the source; they are usually repeats but may differ in a detail not shown here. Identical values can stand only once. Inconclusive results are not listed. Unmarked numbers belong to inactive results. Active and inactive are the calls of the source. Calls come from the whole dose curve; as a rule, active = well fitted cell-killing curve with a large enough effect; inconclusive = small, poorly fitted or top-dose-only effect, or effect the other way; inactive = no such curve, though single readings can be large or run the other way.

Assay: Viability qHTS for spleen associated tyrosine kinase inhibitor (SYKi) naive MV4-11 cells (AID 1963823); note: nearly all actives have a fitted effect of over 40% in size
Conditions: MV4-11 AML viability, CellTiter-Glo luminescence, 72 h; series mostly up to 45 µM; viability (% of control): at the top concentration
Summary of the method: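 Viability of MV4-11 AML cells lacking prior SYK inhibitor exposure is scored by CellTiter-Glo luminescence following 72 hr compound incubation at 37 C, 5% CO2, seeded at 500 cells per well.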
Potency is the fitted concentration of half-maximal effect.

| SMILES | viability (% of control) [%] | Potency |
| --- | --- | --- |
| CCC(C)(CN(C)C)OC(=O)c1ccccc1 (centres undefined) | 82.5 |  |
| CC(/C=C/[C@@H]1C[C@]1(C)c1ccc2c(c1)C(C)(C)CCC2(C)C)=C\C(=O)O |  | 0.0661 µM (active) |
| COc1ccc(N2C(=O)N(c3c(C)cccc3Cl)Cc3cnc(Nc4ccc(C5CCN(C)CC5)cc4OC)nc32)nc1 |  | 0.934 µM (active) |
| Cc1ccc(C(=O)Nc2ccc(CN3CCN(C)CC3)c(C(F)(F)F)c2)cc1C#Cc1cnc2[nH]ncc2c1 | 1.85 |  |
| CCN1C(=O)N2Cc3cc(OC)cc(OC)c3[C@@H](C)C=C2C12CCN(Cc1cc(C)cc(C)c1)CC2 |  | 18.6 µM (active) |
| O=C(Nc1cc(Oc2cc(F)c(NC(=O)C3(C(=O)Nc4ccc(F)cc4)CC3)cc2F)ccn1)C1CC1 |  | 23.1 nM (active) and 59 nM (active) |
| CC(C)Oc1ccc(-c2nn([C@@H](C)c3oc4ccc(F)cc4c(=O)c3-c3cccc(F)c3)c3ncnc(N)c23)cc1F |  | 14.8 µM (active) |
| CC(=O)O[C@H]1CC[C@@]2(C)C(=CC[C@@H]3[C@@H]2CC[C@]2(C)C(C(C)=O)=CC[C@@H]32)C1 | 64.2 |  |
| CC(C)Cc1ccc([C@@H](C)C(=O)NS(C)(=O)=O)cc1 | 95.4 |  |
| Cc1cc(C(C#N)c2ccc(Cl)cc2)c(Cl)cc1NC(=O)c1cc(I)cc(I)c1O (centres undefined) |  | 18.8 µM (active) |
| Cc1c(N(C)C)c(=O)n(-c2ccccc2)n1C | 66.4 |  |
| CC(C)N(CCC(=O)c1ccc2ccccc2c1)Cc1ccccc1 |  | 2.35 µM (active) |
| CN=C(NC#N)NCCSCc1csc(N=C(N)N)n1 | 90.8 |  |
| CCCCOC(=O)c1ccc(O)cc1 | 43.7 |  |
